Bioassay records deposited in PubChem by several laboratories.
PriA SSB inh – inhibitors of Klebsiella pneumoniae PriA binding to SSB C-terminal tail; AlphaScreen SSBct-PriA binding, biotinylated peptide; inhibition, % at 33 µM; hit rate 0.6% among 430,000; AID 1272365; in the data active = inhibition mostly above about 37%, no sharp cut-off; inactive = mostly below about 20%;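 note: plate controls were negative control peptide for no effect and reference peptide for full effect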
Anthrax LF inh2 – inhibitors of Bacillus anthracis lethal factor protease | P15917 | multiplex microsphere protease cleavage assay, LF | inhibition, % at 10 µM | hit rate 0.12% among 360,000; note: plate controls were buffer without enzyme for full effect and enzyme alone for no effect
Target sequence (P15917 whole entry, looked up): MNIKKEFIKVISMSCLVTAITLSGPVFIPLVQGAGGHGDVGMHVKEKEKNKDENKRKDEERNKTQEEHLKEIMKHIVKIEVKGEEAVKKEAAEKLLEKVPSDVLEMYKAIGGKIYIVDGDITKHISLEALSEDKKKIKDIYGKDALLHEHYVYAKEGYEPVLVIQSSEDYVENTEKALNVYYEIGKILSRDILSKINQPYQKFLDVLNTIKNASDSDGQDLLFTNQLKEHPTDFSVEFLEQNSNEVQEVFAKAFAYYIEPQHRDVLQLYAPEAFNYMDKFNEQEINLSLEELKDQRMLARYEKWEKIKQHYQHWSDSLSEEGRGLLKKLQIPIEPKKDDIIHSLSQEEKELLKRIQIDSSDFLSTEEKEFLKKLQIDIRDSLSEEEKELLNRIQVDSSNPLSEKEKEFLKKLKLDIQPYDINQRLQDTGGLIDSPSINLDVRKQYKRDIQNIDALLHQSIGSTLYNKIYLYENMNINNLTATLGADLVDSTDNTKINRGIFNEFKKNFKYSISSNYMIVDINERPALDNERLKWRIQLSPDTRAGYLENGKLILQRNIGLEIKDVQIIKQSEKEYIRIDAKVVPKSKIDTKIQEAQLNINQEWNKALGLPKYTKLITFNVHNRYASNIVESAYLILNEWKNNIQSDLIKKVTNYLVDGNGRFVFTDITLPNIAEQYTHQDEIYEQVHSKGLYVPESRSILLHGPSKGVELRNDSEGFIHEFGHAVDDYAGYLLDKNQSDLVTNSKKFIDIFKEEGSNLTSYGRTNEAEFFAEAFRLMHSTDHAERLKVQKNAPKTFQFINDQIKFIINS
BoNT A protease – inhibitors of Botulinum neurotoxin A light chain protease; multiplex microsphere protease substrate cleavage, flow cytometry; inhibition, % at 10 µM; hit rate 0.17% among 360,000; AID 588499; note: plate controls were buffer without enzyme for full effect and enzyme alone for no effect
Bead autofluor – flagged as autofluorescent in microsphere protease counterscreen | compound autofluorescence counterscreen, microsphere flow cytometry; stronger effect = higher value | fluorescence intensity (no concentration beside the values) | hit rate 3.1% among 360,000; in the data active = fluorescence intensity above about 16000; inconclusive = no clear call, values can overlap the other calls
BoNT-F LC inh – blocks Botulinum neurotoxin F light chain protease | inhibition, % at 10 µM | AID 588497 | hit rate 0.22% among 360,000 | Multiplex microsphere protease cleavage assay, flow cytometry; in the data active = inhibition above about 35%, passing the limit was not always enough; inconclusive = no clear call, values can overlap the other calls; note: plate controls were buffer without enzyme for full effect and enzyme alone for no effect
An asterisk follows results filed as active; i = inactive; ? = inconclusive; nt = not tested or not shown; ! = a repeat was not active. Sampled rows, rich in hits. Any-hit rate of the full collection: about 3.1%. Cut-off read from the data, not from the text of the source, unless noted: active = inhibition above about 30%; inconclusive = no clear call, values can overlap the other calls; inactive = below that.

SMILES	PriA SSB inh	Anthrax LF inh2	BoNT A protease	Bead autofluor	BoNT-F LC inh
Cc1ccc(N2CCN(CC(=O)NC3CC(C)CC(C)(C)C3)C2=O)cc1 (stereo unspecified)	-2.0	nt	nt	nt	nt
CC(C#N)On1c(SC(C)C#N)nc2ccccc2c1=O (stereo unspecified)	-3.6	-3.6	-3.7	25088*	-5.8
COCCCN1C(=O)c2ccc(C(=O)O)cc2C1=O	-0.1	-3.2	5.7	21024*	7.1
O=C(Cn1ccn(-c2cccc(Cl)c2)c(=O)c1=O)NC1CCCC1	-17.0	nt	nt	nt	nt
O=C(Nc1ccccc1C(F)(F)F)N1CCN(C(c2ccccc2)c2ccccc2)CC1	-8.4	-0.4	?	22149*	-9.4
O=C(O)C1C(c2ccccc2)C(C(=O)N2CCOCC2)C1c1ccccc1 (stereo unspecified)	-8.8	-5.0	0.5	9507	2.7
Cc1ccc2nsnc2c1S(=O)(=O)N1CCOCC1	-11.8	-4.4	-2.4	22875*	-3.2
COc1cccc(NC(=S)C(=C([O-])c2cc(C)n(-c3ccccc3F)c2C)[n+]2ccc(N(C)C)cc2)c1	-5.1	nt	nt	nt	nt
O=C(NCCNC(=O)C(F)(F)F)c1ccncc1	1.8	?	0.2	?	8.7
COC(=O)c1ccc(NC(=O)COc2cccc3c2OC(C)(C)C3)cc1	46.3*!	-2.5	-0.7	4521	1.7
CCC(=O)N1CCN(c2ccc(NC(=O)c3ccc4c(c3)OCO4)cc2)CC1	0.7	-0.5	-0.4	4365	1.7
CCCC(=O)CN1C(=O)C2(OCCO2)c2ccccc21	-5.0	-2.8	-1.0	22726*	0.7
COc1cc2nc(N(CCCN(C)C)C(=O)c3ccc(S(=O)(=O)N4CCc5ccccc54)cc3)sc2cc1OC	27.0	1.7	2.9	4440	3.5
O=C(NCc1nn(C2CCCC2)c2c1CCCC2)c1cc(-c2ccco2)on1	-17.0	nt	nt	nt	nt
Clc1ccc(COn2c(-c3ccc(Cl)cc3)nc3ccccc32)cc1	-33.4	0.1	?	21296*	-7.2
CC1(C)NC(=O)N(CC(=O)O)C1=O	-1.6	-3.8	-1.8	17429*	-3.9
C[C@H](NC(=O)Nc1cccc(C(F)(F)F)c1)C(=O)O	-16.7	-3.2	?	21298*	-4.1
CCSc1ccccc1C(=O)NCCn1nc(-n2cncn2)ccc1=O	-13.0	nt	nt	nt	nt
COc1cc(CNCCN(C)C)c(Br)cc1OCC(=O)NCc1ccccc1	-7.7	-5.6	0.5	6743	-5.6
CCC(C)Nc1c([N+](=O)[O-])cc(C)cc1[N+](=O)[O-] (stereo unspecified)	53.4*	-2.7	?	24719*	-6.9
CCN1CCC2(CCNC2)C1 (stereo unspecified)	-12.5	-2.6	-0.8	16425*	1.1
Cc1nc(C(C)C)c(C(=O)Nc2nc(-c3ccccn3)cs2)s1	59.2*	nt	nt	nt	nt
CC1CN(c2nc3c(c(=O)n(C)c(=O)n3C)n2Cc2c(F)cccc2Cl)CC(C)O1 (stereo unspecified)	-19.0	-2.2	3.8	18917*	6.0
CC(=O)Nc1ccc(Nc2nc(-c3ccccn3)cs2)cc1	89.9*	nt	nt	nt	nt
Cc1ccc(OCCCC(=O)Nc2ccc3c(c2)OCO3)c(C)c1	36.0*	nt	nt	nt	nt
SMILES	PriA SSB inh	Anthrax LF inh2	BoNT A protease	Bead autofluor	BoNT-F LC inh
CCOC(=O)c1c(C)n(C)c2ccc(OC(=O)c3cccs3)cc12	-9.0	nt	nt	nt	nt
CC1(C)C(C(N)=O)C(=O)NC(=O)C1C(N)=O (stereo unspecified)	nt	-6.2	-0.3	4178	-9.4
COc1ccc(-c2cc3c(SCC(=O)Nc4ccc(Cl)cc4C(F)(F)F)nccn3n2)cc1	-17.0	nt	nt	nt	nt
COc1cccc(OC)c1OCCCSc1nc(C)cc(=O)[nH]1	1.9	-0.7	2.6	22471*	4.2
CCn1ccnc1CN(C)C(=O)c1cc(COc2ccc(OC)c3ccccc23)on1	39.4*	-4.1	2.2	5215	-0.6
CCOCC(=O)NCC1CCN(C(C)C)CC1	-13.0	nt	nt	nt	nt
O=C(CCn1cnc2c(cnn2-c2ccc(F)cc2)c1=O)NC1CC1	-4.0	nt	nt	nt	nt
CN1CCN(C2OC(=O)c3ccccc32)CC1 (stereo unspecified)	-11.9	0.8	-2.3	17143*	-3.0
NC(=O)CC1NC(=O)c2ccccc21 (stereo unspecified)	-14.8	2.4	0.2	23615*	1.9
Cc1cc(N2CCCCCC2)nc2ccc(F)cc12	-98.1	-36.7	-20.5	19022*	-147.1
Cn1cc(S(=O)(=O)N2CCCN(S(=O)(=O)N3CCOCC3)CC2)cn1	-17.0	nt	nt	nt	nt
O=C(NC(Cc1ccccc1)C(=O)NCc1ccccn1)c1ccco1 (stereo unspecified)	-4.8	-3.7	-2.3	17464*	-7.2
CCCOc1ccc(C(=O)N/N=C/c2ccc(-c3ccc(S(=O)(=O)Nc4ncccn4)cc3)o2)cc1	nt	-1.3	?	22659*	-9.0
COCCNCc1ccncc1	-1.0	nt	nt	nt	nt
Cc1nc2ncccn2c1-c1csc(Nc2ccccc2)n1	7.3	0.5	3.7	2512	37.7*
COC(=O)C(C)N(C(=O)c1ccc(C(=O)c2ccccc2)cc1)c1c(C)cccc1C (stereo unspecified)	-11.0	-3.6	0.0	11141	5.9
CCCC(=O)Nc1ccc(C(=O)NCC2CCCO2)cc1 (stereo unspecified)	1.9	0.9	-2.2	24245*	-0.8
CN1CC[n+]2cnc3ccccc3c21	-2.1	-11.9	?	18857*	5.5
Cc1ccc(N2CCN(CCc3nc4cc(NC(=O)c5ccco5)ccc4n3C)CC2)cc1	16.4	-5.6	-2.1	24375*	-3.8
COCCNC(=O)c1c[nH]c2ccc(S(=O)(=O)N3CCOCC3)cc2c1=O	0.1	-2.8	0.7	5515	0.7
CS(=O)(=O)N1C2CCC1CC(NC(=O)CCc1ccc(Cl)c(C(F)(F)F)c1)C2 (stereo unspecified)	3.0	nt	nt	nt	nt
O=C(c1ccco1)N(Cc1ccc2c(c1)OCO2)Cc1cc2cc3c(cc2[nH]c1=O)OCO3	-7.0	-10.4	-1.1	3345	1.5
CCOC(=O)c1ccc(NC(=O)CSc2ncnc3c2nnn3-c2ccc(OC)cc2)cc1	0.0	nt	nt	nt	nt
Cc1cc([N+](=O)[O-])c(NCCN)c([N+](=O)[O-])c1	2.0	nt	nt	nt	nt
CCOc1ccc(C(=O)Nc2ccccc2-c2ccccc2)cc1Cl	-32.2	-7.2	6.5	17980*	6.0
SMILES	PriA SSB inh	Anthrax LF inh2	BoNT A protease	Bead autofluor	BoNT-F LC inh
CC(C)(C)NC(=O)C1CC(=O)OC1(C)C (stereo unspecified)	-16.8	-0.2	-3.9	21395*	-4.9
O=C(NCCc1ccoc1)C(=O)Nc1cccc(N2CCCC2=O)c1	-7.0	nt	nt	nt	nt
N=Cc1c(O)n(-c2cccc(Cl)c2)c(=O)[nH]c1=O	-12.1	-2.1	-1.2	23754*	-1.6
C=CCOc1c(Br)cc(CNc2ccc(NC(=O)C(C)C)c(OC)c2)cc1OC	42.1*	-8.6	?	20313*	4.8
O=c1cc(O)c2c(=O)n(Cc3ccccc3)c3ccccc3c2o1	-5.8	0.0	3.6	3241	0.6
CC(=O)c1sc(NC(=O)CN2C(=O)c3ccccc3C2=O)nc1-c1ccccc1	-13.0	nt	nt	nt	nt
O=C1N(CN2C(=O)C3(OCCO3)c3ccccc32)c2ccccc2C12OCCO2	-7.6	-1.8	0.2	2478	-0.7
O=C(CSc1nnnn1-c1ccccc1)Nc1ccc(N2CCOCC2)c(Cl)c1	0.0	-2.4	0.0	10247	-2.1
CSc1ccccc1C(=O)Nc1nnc(Cc2cccs2)o1	45.0*	nt	nt	nt	nt
Cc1occc1C(=O)O/N=C(\N)c1ccc(Cl)cc1	i	4.6	-1.1	3942	40.0*
